The values that follow come from PubChem BioAssay (Tox21).

Experiment [1] is described as follows: qHTS assay to identify small molecule agonists of the RXR signaling pathway - cell viability counter screen (AID 1159529).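 Further: HEK 293T cells carrying an RXR-alpha UAS beta-lactamase reporter; series mostly up to about 77 µM; nearly all actives have a fitted effect of over 50% in size.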 Summed up: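 HEK 293T RXRa-bla cells, 2% CS-FBS; 5 h settle; cpd 16 h 37 C, 5% CO2; CellTiter-Glo 30 min RT, luminescence. Tetraoctyl ammonium bromide as positive control.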
A short description of experiment [2]: qHTS assay to identify small molecule antagonists of the estrogen related receptor (ERR) signaling pathway from Tox21 library - cell viability counter screen (AID 1224834). Further: nearly all actives have a fitted effect of over 30% in size. Further: potency means the concentration at half of the fitted maximal effect. Summed up: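 In this quantitative HTS format, ERR cells receive compounds in DMSO and are incubated for 17.5 h at 37 C. Live-cell protease activity is then detected with CellTiter-Fluor.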

In experiment [3] the target is Luciferin 4-monooxygenase (Photinus pyralis) (UniProt P08659). In words: qHTS assay to identify small molecule inhibitors of firefly luciferase (AID 1224835). Further: series mostly up to about 120 µM; nearly all actives have a fitted effect of over 25% in size. In short, it runs like this:
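Biochemical qHTS: compounds run as interplate titrations against purified firefly enzyme, with D-luciferin and ATP each at its KM concentration. Light output recorded by CCD imaging.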

A short description of experiment [4]: qHTS assay to identify small molecule agonists of the constitutive androstane receptor (CAR) signaling pathway - cell viability counter screen (AID 1224836). Further: series mostly up to about 92 µM; nearly all actives have a fitted effect of over 45% in size. Summed up: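 HepG2-CYP2B6-hCAR, 2500 cells/well, 4 h pre-incubation; cpd 15 conc + PK11195 0.75 uM final; 23 h, 37 C/5% CO2; CellTiter-Fluor, fluorescence.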
Background: qHTS replaces the single test concentration by a dilution series.

Experiment [5] in a line: qHTS assay to identify small molecule antagonists of the constitutive androstane receptor (CAR) signaling pathway - cell viability counter screen (AID 1224837). Further: series mostly up to about 92 µM; nearly all actives have a fitted effect of over 45% in size. Summed up:
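In quantitative HTS format, compounds at 15 concentrations were applied to HepG2 cells double-transfected with hCAR and CYP2B6-2.2kb under 50 nM CITCO stimulation; live-cell protease activity was read after 23 hr via CellTiter-Fluor.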

The target in experiment [6] is Nuclear receptor subfamily 1 group I member 3 (Homo sapiens) (UniProt Q14994). Put plainly: qHTS assay to identify small molecule antagonists of the constitutive androstane receptor (CAR) signaling pathway (AID 1224838). Further: nearly all actives have a fitted effect of over 40% in size. In short, it runs like this: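 CITCO-stimulated (50 nM final) HepG2 cells stably transfected with hCAR and CYP2B6-2.2kb luciferase were exposed to compounds at 15 concentrations for 24 h at 37 C/5% CO2. A luciferase reagent was added and luminescence recorded after 30 min.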

Experiment [7] shares this target. Put plainly: qHTS assay to identify small molecule agonists of the constitutive androstane receptor (CAR) signaling pathway (AID 1224839).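 Further: HepG2 cells stably carrying human CAR and a CYP2B6 luciferase reporter; series mostly up to about 92 µM; nearly all actives have a fitted effect of over 15% in size.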 In short, it runs like this: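 HepG2-CYP2B6-hCAR cells, 2500/well, 4 h pre-incubation; compounds 15 conc.; PK11195 0.75 uM final; 24 h, 37 C/5% CO2; ONE-Glo luciferase read.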
Experiment [8] is described as follows: qHTS assay to identify small molecule antagonists of the estrogen related receptor signaling pathway with the pleiotropic PPARgamma coactivator (PGC) from Tox21 10K library - cell viability counter screen (AID 1224840; active means well fitted cell-killing curve with a large enough effect in the repeat runs, not every such curve was filed as active; further: nearly all actives have a fitted effect of over 40% in size). Summed up:
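Viability counter screen, PGC/ERR cells: 17.5 h compound exposure at 37 C, CellTiter-Fluor fluorescence endpoint.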

Experiment [9] is described as follows: qHTS assay to identify small molecule agonists of the estrogen related receptor signaling pathway with the pleiotropic PPARgamma coactivator (PGC) from Tox21 10K library (AID 1224842). Further: nearly all actives have a fitted effect of over 15% in size. In short, it runs like this:
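PGC/ERR reporter cell line, 2,000 cells per well, incubated 6 h at 37 C before 23 nL compound in DMSO was added. After 18 h at 37 C, One-Glo luminescence read following 30 min at room temperature.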

Experiment [10] has as its target Thyrotropin receptor (Homo sapiens) (UniProt P16473). Put plainly: qHTS assay to identify small molecule agonists of the thyroid stimulating hormone receptor (TSHR) signaling pathway (AID 1224843; calls by dose curve; further: nearly all actives have a fitted effect of over 45% in size). In short, it runs like this: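 Agonist-mode screen: TSHR HEK293 cells received test chemicals for half an hour at room temperature, then HTRF cAMP detection reagents for one hour prior to fluorescence measurement. Each chemical ran as a 15-concentration series, triplicated.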

Experiment [11] in a line: qHTS assay to identify small molecule antagonists of the retinoid acid receptor (RAR) signaling pathway - cell viability counter screen (AID 1159551). Further: nearly all actives have a fitted effect of over 35% in size. Summed up:
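Viability of C3RL4 cells is quantified from ATP by luminescence after 6 h treatment at 37 C with compounds and 1 uM retinol.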

The nature of experiment [12]: qHTS assay to identify small molecule agonists of the retinoic acid receptor (RAR) signaling pathway (AID 1159553). In short, it runs like this:
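Compounds dissolved in DMSO were pinned onto C3RL4 cells seeded the previous day, and plates were held 6 hr at 37 C. RARE-driven luciferase output was then read by luminescence.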

Experiment [13] can be described thus: qHTS assay to identify small molecule antagonists of the estrogen related receptor signaling pathway with the pleiotropic PPARgamma coactivator (PGC) from Tox21 10K library (AID 1224841; call rule not given here; further: actives are mostly falling curves and most rising ones were filed inactive; nearly all actives have a fitted effect of over 50% in size; further: potency means the concentration at half of the fitted maximal effect; on activity, negative = inhibition: series mostly up to about 92 µM). Summed up: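 In the PGC/ERR line, DMSO solutions of test chemicals are pin-delivered to 2,000 cells/well six hours after dispensing. Following eighteen hours' incubation, One-Glo reagent is added and luminescence recorded.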

Experiment [14] is described as follows: qHTS assay to identify small molecule antagonists of the estrogen related receptor (ERR) signaling pathway - cell viability counter screen (AID 1224818). Further: series mostly up to about 46 µM. Summed up:
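Cytotoxicity check run alongside the ERR antagonist screen: cells exposed to test compounds 17.5 h at 37 C, viability taken as CellTiter-Fluor fluorescence intensity.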

Experiment [15] can be described thus: qHTS assay to identify small molecule antagonists of the estrogen related receptor (ERR) signaling pathway (AID 1224819;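 further: luminescence from an ERR-driven luciferase reporter measured with One-Glo reagent; series mostly up to about 46 µM; nearly all actives have a fitted effect of over 50% in size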). Summed up: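 ERR reporter cells were plated at 2,000 cells/well and left 6 h at 37 C/5% CO2 before pin-tool transfer of compounds in DMSO. After 18 h at 37 C, One-Glo was added and luminescence was read 30 min later at room temperature.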

The nature of experiment [16]: qHTS assay to identify small molecule agonists of the estrogen related receptor (ERR) signaling pathway (AID 1224820). In short, it runs like this:
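An ERR cell line provided by NTP was seeded at 2,000 cells per well and allowed to settle for 6 h before compounds in DMSO were added. After 18 h at 37 C, luciferase activity was measured by One-Glo luminescence.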

The subject of experiment [17] is estrogen-related receptor alpha (ERRalpha) with PGC-1alpha coactivator, human. In words: qHTS assay to identify small molecule antagonists of the estrogen related receptor signaling pathway with the pleiotropic PPARgamma coactivator (PGC) (AID 1224821; calls by dose curve;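 further: series mostly up to about 46 µM; lower luminescence signal means antagonism of PGC/ERR signalling; nearly all actives have a fitted effect of over 50% in size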). Summed up:
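A PGC/ERR cell line supplied by NTP is seeded, allowed 6 h at 37 C, and treated with test compounds in DMSO for 18 h. Signal is then measured as luciferase luminescence using One-Glo.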

Experiment [18] can be described thus: qHTS assay to identify small molecule agonists of the estrogen related receptor signaling pathway with the pleiotropic PPARgamma coactivator (PGC) (AID 1224823). Summed up: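 Compounds dissolved in DMSO are added by pin tool to PGC/ERR cells that have settled for 6 h, and incubation continues 18 h at 37 C. Reporter output is measured as One-Glo luminescence.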

The nature of experiment [19]: qHTS assay to identify small molecule antagonists of the retinoic acid receptor (RAR) signaling pathway (AID 1159552; further: nearly all actives have a fitted effect of over 50% in size; further: potency means the concentration at half of the fitted maximal effect). Summed up:
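Cells of the C3RL4 line were seeded, incubated overnight, then dosed with compounds in DMSO followed immediately by retinol (1 uM final). Six hours later luciferase detection reagent went in; signal was measured after 30 min at RT.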

Molecules are shown by their SMILES. Results filed as inconclusive are left out. Values without a mark were called inactive. The source made the active and inactive calls. Unless noted, the call rests on the fitted dose curve; in most records, active means well fitted curve in the direction sought with a large enough effect in the repeat runs; inconclusive means weak or mixed curves; inactive means no such curve, though single readings can be large; an effect the other way counts as inactive or inconclusive.
On the % scale 0 is the no-effect control and ±100 the full control effect.

Chain of Thyrotropin receptor (Homo sapiens) (P16473 whole entry, looked up): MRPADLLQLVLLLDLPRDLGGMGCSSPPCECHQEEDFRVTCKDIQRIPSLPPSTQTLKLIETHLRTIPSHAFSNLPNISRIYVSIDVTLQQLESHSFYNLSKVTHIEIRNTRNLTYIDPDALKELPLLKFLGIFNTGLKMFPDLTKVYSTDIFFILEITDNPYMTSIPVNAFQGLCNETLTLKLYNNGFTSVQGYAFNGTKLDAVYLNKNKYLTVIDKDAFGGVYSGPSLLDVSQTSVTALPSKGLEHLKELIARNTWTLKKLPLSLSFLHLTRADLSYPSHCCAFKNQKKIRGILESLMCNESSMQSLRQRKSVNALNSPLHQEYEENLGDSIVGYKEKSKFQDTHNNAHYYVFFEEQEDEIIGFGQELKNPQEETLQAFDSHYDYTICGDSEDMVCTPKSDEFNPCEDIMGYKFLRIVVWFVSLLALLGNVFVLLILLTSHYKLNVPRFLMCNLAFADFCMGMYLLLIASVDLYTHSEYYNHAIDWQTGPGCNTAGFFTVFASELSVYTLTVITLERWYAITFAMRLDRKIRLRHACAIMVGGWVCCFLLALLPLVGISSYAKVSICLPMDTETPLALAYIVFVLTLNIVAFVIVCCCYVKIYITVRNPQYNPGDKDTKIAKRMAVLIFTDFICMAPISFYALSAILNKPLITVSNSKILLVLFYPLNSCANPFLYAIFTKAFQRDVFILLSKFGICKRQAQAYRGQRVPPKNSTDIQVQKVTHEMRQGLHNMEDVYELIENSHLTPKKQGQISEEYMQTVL
Chain of Luciferin 4-monooxygenase (Photinus pyralis) (P08659 whole entry, looked up): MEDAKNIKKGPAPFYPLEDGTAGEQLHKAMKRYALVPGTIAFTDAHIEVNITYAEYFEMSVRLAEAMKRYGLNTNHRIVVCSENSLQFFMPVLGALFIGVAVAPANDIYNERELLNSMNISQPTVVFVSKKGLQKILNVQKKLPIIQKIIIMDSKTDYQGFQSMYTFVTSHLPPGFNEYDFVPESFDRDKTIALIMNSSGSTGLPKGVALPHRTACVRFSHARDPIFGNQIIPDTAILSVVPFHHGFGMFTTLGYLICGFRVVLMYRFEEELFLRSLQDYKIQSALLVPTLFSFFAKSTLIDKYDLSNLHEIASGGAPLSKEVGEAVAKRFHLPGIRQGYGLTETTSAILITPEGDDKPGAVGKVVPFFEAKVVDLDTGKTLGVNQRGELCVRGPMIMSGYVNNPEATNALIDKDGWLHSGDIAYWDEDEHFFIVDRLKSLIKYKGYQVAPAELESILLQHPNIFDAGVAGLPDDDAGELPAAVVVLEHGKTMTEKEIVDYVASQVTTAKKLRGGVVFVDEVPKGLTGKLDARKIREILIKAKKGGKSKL
Chain of Nuclear receptor subfamily 1 group I member 3 (Homo sapiens) (Q14994 whole entry, looked up): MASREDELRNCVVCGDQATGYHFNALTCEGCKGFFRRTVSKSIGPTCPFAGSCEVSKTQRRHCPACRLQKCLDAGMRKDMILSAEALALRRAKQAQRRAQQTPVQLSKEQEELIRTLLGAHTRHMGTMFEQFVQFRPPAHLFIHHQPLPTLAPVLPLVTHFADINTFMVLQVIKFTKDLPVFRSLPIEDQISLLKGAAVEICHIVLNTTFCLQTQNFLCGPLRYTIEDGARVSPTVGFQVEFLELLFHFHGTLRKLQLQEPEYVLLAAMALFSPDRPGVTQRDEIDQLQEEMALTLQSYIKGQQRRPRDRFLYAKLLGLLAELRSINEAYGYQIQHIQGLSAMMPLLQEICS

With `c1cc(CCCc2ccncc2)ccn1`, the Potency entry in [1], in experiment [2], in [3], in [4], in [5] and in experiment [6] was “inactive” throughout. In addition, the Potency entry in experiment [7], in [8], in experiment [9] and in [10] was “inactive” each time.
With `O=[N+]([O-])c1cccc(S(=O)(=O)O)c1`, the Potency entry in [11], in [12], in experiment [3] and in experiment [9] was “inactive” throughout. The Potency is 43.9 µM (active) in experiment [2] and 55.3 µM (active) in experiment [13].
As for `CN(C)CCCN1c2ccccc2Sc2ccccc21`, the Potency result in experiment [11], in experiment [12], in experiment [15], in experiment [17], in experiment [3] and in experiment [4] was “inactive” each time. The Potency entry in [5], in [6], in [7], in [8] and in [9] was “inactive” in each case. Besides, the molecule was classed as inactive in [14], in experiment [16] and in [18].
On to `CCCCc1nc2cccnc2n1Cc1ccc(-c2ccccc2-c2nnn[nH]2)cc1`, for which the Potency result in [1], in experiment [4], in [6], in experiment [7], in experiment [8] and in [10] was “inactive” throughout.
As to `CN(C)CCN(Cc1ccc(Cl)cc1)c1ccccn1`, the Potency result in [11], in [19], in [12], in [2], in experiment [3] and in [4] was “inactive” throughout. The Potency entry in experiment [5], in experiment [6], in experiment [7], in experiment [8] and in experiment [10] was “inactive” throughout.
As for `O=C(NCC1CN(c2ccc(N3CCOCC3=O)cc2)C(=O)O1)c1ccc(Cl)s1` (stereo not drawn), the Potency entry in experiment [11], in experiment [19], in experiment [12], in [2], in experiment [3] and in experiment [5] was “inactive” in each case. The Potency entry in [8], in experiment [9] and in experiment [10] was “inactive” throughout.
Regarding `CCO[Si](CCCCl)(OCC)OCC`, the Potency entry in [11], in experiment [12], in [2], in experiment [3], in [4] and in [5] was “inactive” in each case. Moreover, the Potency entry in experiment [6], in experiment [7], in experiment [8] and in [10] was “inactive” each time.
On to `CC(CSC(=O)c1ccccc1)C(=O)N1C[C@@H](Sc2ccccc2)C[C@H]1C(=O)O` (stereo partly drawn), for which the activity change, negative = cytotoxicity in experiment [1] is -1.14% [at 15.8 µM]; in [5] it was 0% [at 19 µM]. In addition, the figures for the viability change, negative = cytotoxic in experiment [2], in experiment [4] and in experiment [8] were 7.27% [at 19 µM], 5.15% [at 19 µM] and 17.4% [at 19 µM], respectively. In addition, the activity change, negative = inhibition in [3] was 0.3% [at 23.6 µM]. For the same molecule, the activity, negative = inhibition in experiment [13] is 1.67% [at 19 µM]. Further, the activation in experiment [9] is 0.512% [at 19 µM].
`C#C[C@]1(O)CC[C@H]2[C@@H]3CCc4cc(OC5CCCC5)ccc4[C@H]3CC[C@@]21C`: the Potency result in experiment [11], in experiment [19], in experiment [12], in [2], in experiment [3] and in [4] was “inactive” in each case. Also, the Potency entry in experiment [8] was “inactive”.
As for `CCCOC(C(=O)OC1CCN(C)CC1)(c1ccccc1)c1ccccc1`, the Potency result in experiment [11], in experiment [12], in experiment [3], in experiment [4], in experiment [7] and in experiment [9] was “inactive” throughout. Further, the Potency entry in experiment [10] is “inactive”.
With `CC(C)=CCC/C(C)=C/CC/C(C)=C/CO`, the Potency result in experiment [11], in experiment [12], in experiment [2], in [3], in [4] and in experiment [5] was “inactive” each time. Moreover, the Potency entry in experiment [6], in [8] and in [10] was “inactive” throughout. Besides, the Potency in experiment [19] is 68.6 µM (active).
